Experimental data: PubChem BioAssay (NCI)
Where “and” joins values, the source holds several entries; their conditions need not be identical. Equal entries are not always repeated. About 83,000 compounds went through this panel and 20% of them were active in at least one assay; those are over-represented in the sample as a whole.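 Growth was measured after 48 h exposure to one concentration of compound in 96-well plates. Values under 10 count as active.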 Values without a mark were called inactive. Calls of active or inactive are those of the source.

Each molecule was assayed on HOP-92 NSCLC (assay: NCI-60 one-dose screen, 48 h (100 = growth as untreated, 0 = no growth, -100 = all killed)). Conditions: 0.005 µM.
Description: Growth inhibition of the HOP-92 human Non-Small Cell Lung tumor cell line is measured as a screen for anti-cancer activity. Cells are grown in 96 well plates and exposed to the test compound for 48 hours. Compounds are tested at a single concentration, which is 10^-5 M for most compounds. The reported endpoint is percent growth (GI% or GIPRCNT), where numbers from 0 - 100% represent growth inhibition, and numbers from -100% - 0 represent cell death. For example, a value of 40 represents 60% growth inhibition. A value of 0 means no net growth occurred over the course of the experiment. A value of -40 indicates 40% of cells at the beginning of the experiment died by the end of the experiment. A value of -100 means all cells are dead at the end of the experiment.
NCI-60 Human Tumor Cell Lines Screen was performed using the standard one-dose NCI protocol, which is described in more detail at https://dtp.cancer.gov/discovery_development/nci-60/default.htm.
Compounds with GIPRCNT values below 10 were considered active. Activity score was based on GIPRCNT using the following formula: […]
Score is 0 for GIPRCNT values of 100 or above, 50 for GIPRCNT values of 0, and 100 for GIPRCNT values of -100.

| SMILES | growth |
| --- | --- |
| CN(C)CCNc1ncc(F)c(-c2cnc3cc(-c4cnn(C)c4)ccn23)n1 | 105% |

Same assay, conditions: 10 µM

| SMILES | growth |
| --- | --- |
| CC(=O)/C=C/c1ccc(OCc2ccc(C(C)(C)C)cc2)cc1 | 89.5% |

Same assay, conditions: 10 µM unless noted

| SMILES | growth |
| --- | --- |
| Nc1nc2ccccc2c2c(=O)c3ccc(Cl)cc3sc12 | 84.1% |
| C=C(c1ccc(C(=O)O)cc1)c1cc2c(cc1C)C(C)(C)CCC2(C)C | 68.4% |
| COc1ccc(C(CC(=O)c2ccc3c(c2)OCO3)C(=O)O)cc1OC (stereo not given) | 108% and 101% |
| C=C1C(=O)O[C@@H]2[C@H]3[C@H](COC(C)=O)[C@@H](OC(C)=O)C[C@H]3C(=C)[C@@H](O)C[C@@H]12 | 99.8% |
| CCN1C(=S)N(CC)C2C1NC(=S)N2/N=C/C=C/c1ccccc1 (stereo not given) | 62.2% |
| N#Cc1ccccc1OCC(=O)Nc1nc2c(s1)COc1ccccc1-2 | 106% |
| COc1cc(/C=C/C(=O)c2ccc(NC(=O)CSc3nnc(-c4cc(-c5ccccc5)nc5ccccc45)n3-c3ccccc3)cc2)cc(OC)c1OC | 88.6% |
| O=C(/C=C/c1ccc(Cl)s1)c1ccc(Cl)s1 | 79.3% and 105% |
| O=C(Nc1ncc(Cc2cccc(C(F)(F)F)c2)s1)c1ccc2c(c1)OCCO2 | 51.3% |
| O=C(Nc1ccc2ccccc2c1)c1cc2ccccc2cc1O | 63.7% |
| O=C1C(N2CCOCC2)=C(I)C(=O)c2ncccc21 | 123% |
| NC1=CC(=O)c2cccnc2C1=O | -31.3% (active) |
| COc1ccc(/C=C2\COc3ccc(O)c(O)c3C2=O)c(OC)c1OC | 38.9% |
| O=C1/C(=C/c2ccccc2)CN(C(=O)C(Cl)Cl)C/C1=C\c1ccccc1 | 41.8% |
| O=C1CCCCN1CCCCC#Cc1cccc(C#Cc2cccnc2)c1 | 31.9% |
| COc1cc(/C=C2\C(=O)N(CCCCn3c4ccccc4c(=O)c4ccccc43)c3ccccc32)cc(OC)c1O | 65.7% |
| CC/C(=C(/c1ccc(O)cc1)c1ccc(OCCN2CCCCCC2)cc1)c1ccc(Cl)cc1 | 69.5% |
| CC(=O)c1c(C)nc2ccccc2c1/C=C/c1cccc(C)c1 | 60.2% |

| SMILES | growth |
| --- | --- |
| CN1CCN(CCCN2c3ccccc3Sc3ccc(Cl)cc32)CC1 | 48.1% and 29.4% |
| CCNC(=O)Nc1ncccc1OCc1ccc(F)cc1 | 108% |
| FC(F)(F)Sc1ccc(/C=C/c2cc(/C=C/c3ccc(SC(F)(F)F)cc3)n(-c3ccccc3)n2)cc1 | 87.3% |
| C#CCOc1cccc(Nc2ncc3ncn(C4CCN(C(=O)CCl)C4)c3n2)c1 (stereo not given) | 73% [6.25 µM] |
| CCCCC1COc2cccc3c2N1C=C/C3=C\C(=O)N(C)c1cccc(Cl)c1 (stereo not given) | 92% |
| CCCCCCCCn1ccc2cc(NC(=O)CN3CCN(c4nc(C)cc(N5CCCCC5)n4)CC3)ccc21 | 102% |
| O/N=C(/c1ccccc1)c1ccc2c3c(cccc13)CC2 | 49.4% and 64.9% |
| O=C(CN1C(=O)S/C(=C\C(Cl)=C\c2ccccc2)C1=O)NC1C=CS(=O)(=O)C1 (stereo not given) | 37.2% |
| Nc1nc(CSc2n[nH]c(N)n2)nc(Nc2ccccc2)n1 | 95.4% |
| C/C=C(\C)C(=O)N[C@H]1CC[C@]2(C)C3CC[C@@]4(C)C(CC[C@@H]4C(C)N(C)C)C3CCC2[C@H]1OC(C)=O (stereo not given in full) | -49.4% (active) |
| Cc1cc2nc(C(Cl)Cl)nc(-c3ccc(Cl)cc3)n2n1 | 16.1% |
| Cc1nc2sc(C(=O)Nc3cccc(Cl)c3C)c(N)c2cc1C(O)c1ccccc1 (stereo not given) | 30% |
| CCOC(=O)n1cc(-c2nonc2-c2cn(C)c3ccc(OC)cc23)c2cc(F)ccc21 | 71.4% |
| COc1cc(F)c(/C=C/c2cc(/C=C/c3cc(OC)c(OC)cc3F)n(-c3cc(F)cc(F)c3)n2)cc1OC | 80.9% |
| COc1cc(-c2nn(-c3cccc(NC(=O)CCN4CCN(C)CC4)c3)cc2-c2ccncc2)ccc1Cl | 22.7% |
| Cc1ccc(S(=O)(=O)OC[C@@]2(C)CC[C@]3(C)CC[C@]4(C)C(=CC[C@@H]5[C@@]6(C)CCCNC(C)(C)[C@@H]6CC[C@]54C)[C@@H]3C2)cc1 | -71.2% (active) |
| O=C1C(c2c[nH]c3ccccc23)=C(c2coc3cc(Br)ccc23)C(=O)N1O | 92.1% |
| O=[N+]([O-])c1cc(C(F)(F)F)ccc1Sc1ccc(C(F)(F)F)cc1[N+](=O)[O-] | 120% |

Same assay, conditions: 30 µM

| SMILES | growth |
| --- | --- |
| CN(C)CCNc1ncc(F)c(-c2cnc3cc(-c4cnn(C)c4)ccn23)n1 | 61.4% |

Same assay, conditions: 100 µM

| SMILES | growth |
| --- | --- |
| CC(=O)/C=C/c1ccc(OCc2ccc(C(C)(C)C)cc2)cc1 | -14.7% (active) |
